{"source": "ChEMBL document CHEMBL3433997", "about": "“St. Jude Leishmania screening dataset” (2016)"}
{"target": "Glucose transporter (Leishmania mexicana) (UniProt O61059)", "assay": "ST_JUDE_LEISH: Cytotoxicity at 2uM final concentration against transgenic Leishmania Mexicana promastigotes LmGT2 that are glucose transport deficient and complemented with the L. Mexicana glucose transporter 2. Activity is measured by DNA content using SYBR green in vitro", "type": "functional", "units": {"inhibition": "%"}}
{"smiles": "COc1ccc(-c2c(-c3ccc(OCc4ccccc4)cc3O)n[nH]c2C(F)(F)F)cc1", "inhibition": 1.92}
{"smiles": "COc1ccc(NC(=O)[C@H](CC(C)C)Nc2ccnc(NCCc3ccc(F)cc3)n2)cc1", "inhibition": 1.38}
{"smiles": "CC(C)C1=NC(=O)c2cc([N+](=O)[O-])ccc2CN1", "inhibition": 2.11}
{"smiles": "O=C(Nc1ccc(Cl)cc1)Nc1ccc(-c2csc(-c3nc4ccccc4[nH]3)c2)cc1", "inhibition": 0.83}
{"smiles": "CC(CN1CCN(C)CC1)C(=O)Nc1ccc(-c2csc(-c3nc4ccccc4[nH]3)c2)cc1", "note": "(stereo not given)", "inhibition": 5.51}
{"smiles": "O=C(Cc1c[nH]cn1)Nc1cccc(-c2cccc(-c3nc4cc(C(F)(F)F)ccc4[nH]3)c2)c1", "inhibition": 10.4}
{"smiles": "CCN(CC)CCN(Cc1ccc(-c2ccc(C(F)(F)F)cc2)cc1)C(=O)Cn1c(CCc2cccc(F)c2F)nc(=O)c2ccccc21", "inhibition": 1.67}
{"smiles": "N#Cc1ccc2c(c1)CCN(CCC1CCC(NC(=O)Nc3ccncc3)CC1)C2", "note": "(stereo not given)", "inhibition": 5.01}
{"smiles": "COc1c(C2CCN(CCCCNC(=O)c3ccc(-c4ccc(C(F)(F)F)cc4)c(C(=O)OC(C)C)c3)CC2)ccc2c1CCCC2", "inhibition": 0.91}
{"smiles": "CCOc1ccc(-c2n[nH]c(C(F)(F)F)c2-c2ccccc2OC)c(O)c1", "inhibition": 1.29}
{"smiles": "Cc1ccn2c(N(Cc3ccccc3)C(=O)c3ccc(Cl)c(Cl)c3)c(-c3ccccc3)nc2c1", "inhibition": 0.79}
{"smiles": "COc1ccc(C=NN=c2cc(C)[nH]c3ccccc23)c(OC)c1", "inhibition": 55.3}
{"smiles": "N[C@@H](CCNCc1ccc(-c2cccnc2)cc1)Cc1ccc(F)c(F)c1", "inhibition": 0.4}
{"smiles": "COc1ccc2ccc(OC)c(CNCCCCCCNCc3c(OC)ccc4ccc(OC)cc34)c2c1", "inhibition": 4.72}
{"smiles": "O=C(NCc1cccc(F)c1)Nc1cccc(-c2cccc(-c3nc4cc(C(F)(F)F)ccc4[nH]3)c2)c1", "inhibition": -2.1}
{"smiles": "O=[N+]([O-])c1ccc(C(O)P(=O)(c2ccccc2)c2ccccc2)cc1", "note": "(stereo not given)", "inhibition": -0.11}
{"smiles": "Cc1cc(=NN=Cc2cccc(F)c2)c2cc(F)ccc2[nH]1", "inhibition": 4.81}
{"smiles": "COc1ccc(S(=O)(=O)N2CCC3(CC2)OCC(=O)NC3c2ccc(Cl)c(Cl)c2)cc1", "note": "(stereo not given)", "inhibition": 0.92}
{"smiles": "O=C(Nc1cccc(CN2CCCN(Cc3cccc(F)c3)CC2)c1)c1ccc(Cl)c(Cl)c1", "inhibition": 6.5}
{"smiles": "Cc1cc(N[C@@H](CC(C)C)C(=O)NCc2cccc(F)c2)nc(Nc2ccccc2)n1", "inhibition": 1.1}
{"smiles": "CCOC(=O)c1cccc(NC(=N)Nc2nc(C)cc(NCCc3ccccc3)n2)c1", "inhibition": 5.39}
{"smiles": "CN(C)Cc1ccc(CN2CCN(CCOc3ccc(-c4ccc(Cl)cc4)cc3)CC2)o1", "inhibition": 19.2}
{"smiles": "O=C(c1cc(-c2ccccc2)n[nH]1)N1CCN(S(=O)(=O)c2ccc(Cl)s2)CC1", "inhibition": 2.66}
{"smiles": "O=C(C=Cc1ccc(Cl)c(Cl)c1)NCCCCCN1CCC(CCCNS(=O)(=O)c2cccc(C(F)(F)F)c2)CC1", "inhibition": 2.46}
{"smiles": "COc1cc(Nc2ccnc3cc(-c4ccccn4)ccc23)cc(OC)c1OC", "inhibition": 5.6}
{"smiles": "O=C(/C=C/c1ccc(Cl)c(Cl)c1)NCCCCCN1CCC(NC(=O)Nc2ccccc2F)CC1", "inhibition": -0.91}
{"smiles": "CCNc1cc(C(=O)N[C@@H](Cc2ccccc2)[C@H](O)CNC(CC)c2cccc(Cl)c2)cc(N2CCCCS2(=O)=O)c1", "note": "(stereo not given in full)", "inhibition": -0.27}
{"smiles": "CCCCNC(=O)[C@@H]1CCCN1C(=O)c1ccc(O)c(-c2ccc(Cl)c(Cl)c2)c1", "inhibition": -3.49}
{"smiles": "COc1ccc(Nc2ncc3c(-c4cccc(NC(=O)CC(C)C)c4)c[nH]c3n2)cc1OC", "inhibition": 6.64}
{"smiles": "Cc1cccc2nc(-c3ccc(-c4ccc(CN5CCN(CCO)CC5)cc4)cc3)[nH]c12", "inhibition": 17.5}
{"smiles": "CC(C)(CNCc1ccc(Cl)cc1)c1nc(-c2ccc(Cl)c(O)c2)c(-c2ccncc2)[nH]1", "inhibition": -1.23}
{"smiles": "CC(C)(C)c1ccc(-c2csc(NC(=O)CC(c3ccccc3)c3ccccc3)n2)cc1", "inhibition": 2.07}
{"smiles": "O=c1cc(NCCCNCc2ccc(Cl)c(Cl)c2)[nH]c2ccc(C(F)(F)F)cc12", "inhibition": 2.08}
{"smiles": "COCCN1CCN(Cc2ccc(-c3cccc(-c4nc5ccccc5[nH]4)c3)cc2)CC1", "inhibition": -2.88}
{"smiles": "Cc1[nH]c(C)c(-c2ccc(OCc3cc(C(F)(F)F)cc(C(F)(F)F)c3)nc2)c(=O)c1Br", "inhibition": 2.99}
{"smiles": "CCCCCCCCS(=O)(=O)NCCCC1CCN(CCCCCNC(=O)C=Cc2ccc(Cl)c(Cl)c2)CC1", "inhibition": 2.95}
{"smiles": "CC(C)(C)c1nn(-c2ccccc2)c2[nH]c(=O)c(CNCCc3ccccc3)cc12", "inhibition": -1.89}
{"smiles": "CCc1cc(Br)c2c(c1)C(NCCCNc1cc(=O)c3ccccc3[nH]1)CCN2", "note": "(stereo not given)", "inhibition": 5.63}
{"smiles": "O=C(Nc1cccc(N2CCC(NCc3cnn(-c4cccc(F)c4)c3)CC2)c1)c1ccncc1", "inhibition": -0.33}
{"smiles": "FC(F)(F)c1cc(C(F)(F)F)c2cc(CNCCCNc3nc4ccccc4[nH]3)[nH]c2c1", "inhibition": -1.92}
